# Laboratory results as given in PubChem BioAssay AID624459 (National Center for Advancing Translational Sciences (NCATS), 2012).
# The source made the active and inactive calls. No rule for the calls is given here.
# Experiment: HTS Assay for Allosteric Antagonists of the Human D2 Dopamine Receptor: Hit Validation in Parental Cell Line
# Conditions: HEK293 T-REx parental cells, calcium flux, dopamine EC80; series mostly up to 41.8 µM
structure (smiles),measurement,value
NCCc1ccc(O)c(O)c1,outcome,inactive
